Bioassay records from PubChem.
Pf Dd2 growth: qHTS Primary assay for Inhibitors of Plasmodium falciparum Dd2 growth in vitro | hit rate 4.3% among 120,000 | Potency, µM (highest dose often 28.9 µM), most hits filed as inhibitors | AID 1347417, 2020 | P. falciparum Dd2 growth, SYBR Green, 72 h; active = well fitted inhibition curve with a large enough effect; note: nearly all actives have a fitted effect of over 65% in size
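Infected erythrocytes (Dd2, 0.3% parasitemia, 2.5% hematocrit final) are added to compound in RPMI-1640/Albumax II medium, grown 72 h at 37C in low oxygen, then lysed with saponin/Triton-X containing SYBR Green and read by fluorescence.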
Each line names hits and unclear results; the compound was inactive in the other large screens; ! = not active in a repeat. The full list was thinned out, with hits kept by preference.

COc1ccccc1-c1ccc(CN2CCCC(c3nc4ccc(C)cc4c(=O)[nH]3)C2)cc1 (stereo unspecified)	Pf Dd2 growth 7.94µM!
Cc1ccccc1Nc1nnc(-c2ccc(C)c(S(=O)(=O)N3CCOCC3)c2)c2ccccc12	none
COC(=O)c1c(NC(=O)c2ccc(S(=O)(=O)N3CCCC(C)C3)cc2)sc2c1CCN(C(C)C)C2 (stereo unspecified)	Pf Dd2 growth 8.9µM
CCOc1ccccc1NC(=O)c1c(NC(=O)COc2ccccc2)sc2c1CCCC2	none
COc1cc(Nc2nc(SCC(=O)c3ccc(Cl)c(Cl)c3)nc3ccccc23)cc(OC)c1	none
O=C(NCCN1CCOCC1)c1ccc(-c2ccc(N3CCCCCC3)nc2)cc1	none
CC(C)c1ccc(NC(=O)O[C@@H]2CO[C@H]3[C@@H]2OC[C@@H]3NS(=O)(=O)c2cccs2)cc1	Pf Dd2 growth 2.24µM
O=C(N[C@H]1CO[C@H]2[C@@H]1OC[C@@H]2Nc1nccc(-c2ccc(-c3ccccc3)cc2)n1)C1CC1	none
CC1=C[C@@H](CNC(=O)c2cccnc2)[C@H](C(C)C)C[C@H]1CC(=O)N1CCCC1	none
Cc1ccccc1CN1CC[C@@H]2OCC(=O)N(Cc3cccc(C(N)=O)c3)[C@H]2CC1	none
OC1(c2csc(CN3CCN(c4ccccn4)CC3)n2)CCN(Cc2ccc(F)cc2)CC1	Pf Dd2 growth 5µM
Cc1ccc(-n2nc3c(N4CCC(C(=O)N5CCC(C)CC5)CC4)nnc(C)c3c2C)cc1	none
COC(=O)CN1C(=O)[C@@H]2C[C@@H](O)CN2C2(CN(Cc3ccccn3)C2)C1=O	none
CCN(CC)CCCNC(=O)c1ccc2c(Cl)c3c(nc2c1)CCCC3	Pf Dd2 growth 11.2µM
C=CCCC(CN1CCCC1)Oc1cc(N2CCOCC2)ncn1 (stereo unspecified)	none
Cc1noc(C)c1S(=O)(=O)N(C)C1CCc2nn(CC3CC3)c(=O)n2CC1 (stereo unspecified)	none
COc1ccc(CNC(=O)C[C@@H]2C[C@@H](C(C)C)[C@H](CNC(C)=O)C=C2C)cc1	none
CN(Cc1cccc(C(F)(F)F)c1)C(=O)c1ccc(F)cc1	Pf Dd2 growth 11µM
Cc1cccc(OCCc2noc(C3CCCN3C(=O)COc3ccccc3)n2)c1 (stereo unspecified)	none
CC(C)CCN1CCCC2(CC(c3cccc(C(F)(F)F)c3)=NO2)C1 (stereo unspecified)	none
COc1ccccc1CN1CCC(CNC(=O)c2cnn(-c3ccc(Cl)cc3)c2C2CCN(C(=O)OC(C)(C)C)CC2)CC1	Pf Dd2 growth 1.3µM
CCOc1cc(=O)n2c(c1C(=O)N1CCN(c3ccccc3F)CC1)CCCC2	none
O=C(CCn1cccn1)NC1CCCc2nc(-c3ccccc3)ncc21 (stereo unspecified)	none
N#Cc1ccc(C(=O)Nc2ccc3n(c2=O)C[C@H]2C[C@@H]3CN(C(=O)c3ccccn3)C2)cc1	none
CCN1CC(CN(C)Cc2nc(Cc3cccc(F)c3)no2)CC1=O (stereo unspecified)	none
Cc1nc2c(c(-c3ccc(O)cc3)n1)CN(Cc1cncs1)CC2	none
COCCn1c(C)cnc1CC1CCCN(C(=O)C2(c3ccc(OC)cc3)CC2)C1 (stereo unspecified)	none
CN1C(=O)C(CC(=O)NCCCN2CCc3ccccc3C2)=C2CCCCC21 (stereo unspecified)	none
O=C(COc1cccc(-c2nnc3n2CCCC3)c1)Nc1ccc(Cl)cc1F	none
O=C(c1ccccc1F)N1CCC2(C1)C(=O)N(c1ccccc1)c1ccccc12 (stereo unspecified)	none
Cc1ccc(NC(=O)N2CCN(c3nnc(C)c4c(C)n(-c5ccccc5)nc34)CC2)c(Cl)c1	none
Cc1noc2c(N3CCOCC3)cc(-c3ccsc3)nc12	none
CCOC(=O)C1CCN(c2nc3ccccc3nc2Cl)CC1	none
CN1CC(=O)N(C2CCNC2)Cc2c(NC3CCOC3)ncnc21 (stereo unspecified)	none
CCC(=O)C1=C(c2ccc(F)cc2)N(C(=O)CC)n2c(nnc2C2CCCCC2)S1	Pf Dd2 growth 3.2µM
CC(C)CCN1CCOc2cc([S+](=O)([O-])Nc3cccnc3)ccc2C1	none
Cc1ccc(NC(=O)/C=C/c2ccccc2Cl)cc1Cl	Pf Dd2 growth 2.8µM
C[C@H]1[C@@H]2[C@@H](O)C([C@H](C)C(=O)NC3CC3)CC[C@@]2(C)CC[C@@H]1NC(=O)c1cnccn1 (stereo partly specified)	none
O=Cc1cccc(N2CCN(C(=O)c3ccc4c(c3)OCO4)CC2=O)c1	none
COCC[C@]1(O)CCN(Cc2cc(F)ccc2-n2cccn2)C[C@H]1C	none
CC1CCCN(C(=O)Cn2ccn3nc4c(c3c2=O)CCCC4)C1 (stereo unspecified)	none
COc1ccc(-c2cccc(COc3cnc4c(ccn4CC(=O)O)c3)c2)c(C)c1	none
CN1CCC(Oc2nccnc2N2CCOCC2)C1 (stereo unspecified)	none
O=C1CSC2(C(=O)N(Cc3cccc(F)c3)c3ccccc32)N1c1cccc(C(F)(F)F)c1 (stereo unspecified)	none
O=C(Nc1ccc(-c2nnc3n2CCCC3)cc1)C1CCC1	none
Cc1cccc(CC(=O)N2CCC3(CCCCO3)CC2)c1	none
CCc1ccc(NC(=O)c2cc3c(=O)n(Cc4cccs4)ccc3nc2C)cc1	Pf Dd2 growth 13µM
O=C(c1ccsc1)N1CCCC(c2nc(C3CCOCC3)no2)C1 (stereo unspecified)	none
CC1(C(=O)N2CCN(c3ccccn3)CC2)CCCCC(=O)N1 (stereo unspecified)	none
CN1CCN(c2ccc(-c3cc4c(ccn4C)c(C(=O)NCc4cccnc4)n3)cc2)CC1	Pf Dd2 growth 6.3µM
CO[C@@](C(=O)N1CCOC[C@H]1c1ncc(-c2ccccc2)[nH]1)(c1ccccc1)C(F)(F)F	none
COCCCNC(=O)CCC[C@@H]1[C@H]2CCCN3CCC[C@@H](CN1C(=O)c1ccccc1)[C@@H]23	none
Cc1nc(-n2nc(C)c(Cc3ccc4c(c3)OCO4)c2C)sc1C(=O)Nc1ccc(Cl)cc1	none
O=C(Nc1ccc(F)c(F)c1)C1CCCN1S(=O)(=O)c1cccc2nsnc12 (stereo unspecified)	Pf Dd2 growth 11µM
O=C(CCCn1cncn1)N[C@H]1CCOC[C@H]1C1CCOCC1	none
Cc1ccc(C(=O)N2CCC(n3cc(-c4nc(-c5ccccc5)no4)nn3)CC2)c(C)c1	none
Cc1ccc(O[C@H]2CCOC[C@H]2NC(=O)C2CCS(=O)(=O)CC2)cn1	none
O=C(c1cnccn1)N1CCc2c(n(Cc3ccccc3)n(-c3ccccc3)c2=O)C1	none
COc1ccc(CN(Cc2ccco2)C(=O)COc2ccccc2Cl)cc1	none
c1cnc(N2CCOCC2)c(OC2CCNC2)n1 (stereo unspecified)	Pf Dd2 growth 1.4µM
c1cnc2c(c1)ncn2C1CC1	none
Cc1cccc(OCC(=O)Nc2c(C(=O)N3CCN(c4ccccc4F)CC3)oc3ccccc23)c1	none
CCCCCS(=O)(=O)c1oc(-c2cccs2)nc1S(=O)(=O)c1ccc(C)cc1	none
COCC[C@]1(O)CCN(C(=O)CCCc2cccs2)C[C@H]1C	none
CC(=O)N1CCC(C(=O)NCCc2ncc(C)n2C2CCC2)CC1	none
